Results on 19 compounds are retold here after PubChem BioAssay (NCATS).

Values joined by “and” are separate entries in the source; they are usually repeats but may differ in a detail not shown here. Identical values can stand only once. Inconclusive results are not listed. Where a structure was tested more than once in an assay, its records may differ in their call. Active and inactive are the calls of the source. Calls follow the shape of the dose curve; as a rule, active = well fitted curve in the direction sought with a large enough effect; inconclusive = small, poorly fitted or top-dose-only effect, or another doubt; inactive = no such curve, though single readings can be large; an effect the other way counts as inactive or inconclusive.

For experiment [1], the target named is Metallo-beta-lactamase type 2 (Klebsiella pneumoniae) (UniProt C7C422). Briefly: qHTS to identify inhibitors of the New Delhi Metallo-beta-lactamase (NDM): assay validation screen against the NCATS LOPAC Collection (AID 1794843).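 Also: nitrocefin turnover by NDM-1 measured as 485 nm absorbance at plateau; series mostly up to about 38 µM.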 The gist of the method: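 NDM-1 at 2 nM final in 50 mM HEPES pH 7.0 with 1 uM ZnSO4 and 0.01% Tween20 was preincubated with library compounds in DMSO. Nitrocefin (50 uM stock) was then added, and absorbance at 485 nm was read at the kinetic plateau.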
Metallo-beta-lactamase type 2 (Klebsiella pneumoniae), sequence (C7C422 whole entry, looked up): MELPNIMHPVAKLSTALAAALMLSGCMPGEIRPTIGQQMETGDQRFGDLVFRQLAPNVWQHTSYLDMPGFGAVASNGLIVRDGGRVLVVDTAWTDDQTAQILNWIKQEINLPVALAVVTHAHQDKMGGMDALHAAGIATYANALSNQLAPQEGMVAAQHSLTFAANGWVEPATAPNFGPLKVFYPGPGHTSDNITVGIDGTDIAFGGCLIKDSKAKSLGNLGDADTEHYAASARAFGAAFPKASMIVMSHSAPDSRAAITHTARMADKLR
Background: In qHTS, concentration-response curves come from the screen itself.

The target in experiment [2] is Glutathione peroxidase 1 (Homo sapiens) (UniProt P07203). Briefly: Primary qHTS Assay for Inhibitors of Recombinant Selenoprotein Glutathione Peroxidase 1 (GPX1) (AID 1845191). Also: nearly all actives have a fitted effect of over 65% in size. The gist of the method: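 10 nM GPX1 + cpd, 30 min RT; start w/ 1 mM GSH, 0.5 mM cumene hydroperoxide, 0.5 mM NADPH, 100 nM GR, 0.01% BSA; buffer 50 mM Tris-HCl pH 7.5, 2 mM EDTA, 150 mM NaCl; Fl 340/450, 0 & 15 min.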
Glutathione peroxidase 1 (Homo sapiens), sequence (P07203 whole entry, looked up): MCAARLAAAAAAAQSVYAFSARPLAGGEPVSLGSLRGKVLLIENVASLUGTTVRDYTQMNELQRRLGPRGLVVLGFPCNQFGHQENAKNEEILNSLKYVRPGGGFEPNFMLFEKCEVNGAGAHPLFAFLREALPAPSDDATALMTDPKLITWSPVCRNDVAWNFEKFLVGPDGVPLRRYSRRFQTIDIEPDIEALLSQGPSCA

Experiment [3] concerns the target Phospholipid hydroperoxide glutathione peroxidase GPX4 (Homo sapiens) (UniProt P36969). Nature of the experiment: Primary qHTS Assay for Inhibitors of Recombinant Selenoprotein Glutathione Peroxidase 4 (GPX4) (AID 1845192). Also: nearly all actives have a fitted effect of over 65% in size. Also: potency is read from the fitted curve at half-maximal effect. The method in brief:
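NADPH consumption, followed by fluorescence at 340/450 nm between 0 and 15 min, reports GPX4 activity via coupled glutathione reductase (100 nM). Enzyme 200 nM was pre-exposed to compound 30 min; 0.5 mM cumene hydroperoxide and 1 mM GSH served as substrates.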

Experiment [4] is described as follows: Quantitative High-Throughput drug screen in 47 multiple myeloma cell lines against the NCATS MIPE library collection: FR4_PLB cell viability assay (AID 1918924; also: nearly all actives have a fitted effect of over 35% in size; also: potency is read from the fitted curve at half-maximal effect). The method in brief: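 Primary qHTS used for cherry-picking: cells at 500/well, library compounds for 48 h (37C, 5% CO2), luminescent ATP assay.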
Experiment [5] is described as follows: Quantitative High-Throughput drug screen in 47 multiple myeloma cell lines against the NCATS MIPE library collection: EJM_DSMZ cell viability assay (AID 1918926; also: nearly all actives have a fitted effect of over 30% in size; also: potency is read from the fitted curve at half-maximal effect). The method in brief: (§1)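 Viability readout: CellTiter-Glo luminescence following 5 min room-temperature incubation with reagent. Prior exposure: 48 h, 37C, humidified 5% CO2, 500 cells per well.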
Experiment [6] can be described thus: Quantitative High-Throughput drug screen in 47 multiple myeloma cell lines against the NCATS MIPE library collection: ARP1_JJKsccF8 cell viability assay (AID 1918928; also: nearly all actives have a fitted effect of over 40% in size; also: potency is read from the fitted curve at half-maximal effect). The method in brief: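 Myeloma cells, 500 per well, were exposed to MIPE 4.0 drugs by pin transfer for 48 h at 37 °C, 5% CO2. Viability was read as ATP luminescence with CellTiter-Glo, normalised to DMSO-only (100%) and medium-only (0%) wells.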

Experiment [7] in a line: Quantitative High-Throughput drug screen in 47 multiple myeloma cell lines against the NCATS MIPE library collection: ARD_JJKsccE7 cell viability assay (AID 1918929; also: potency is read from the fitted curve at half-maximal effect). The gist of the method:
as §1

The nature of experiment [8]: Primary fluorescence-based thiol-reactive (MSTI) qHTS assay for identification of artifact compounds. (AID 1845221). Also: series mostly up to about 54 µM; nearly all actives have a fitted effect of over 65% in size. The gist of the method: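 Compounds were incubated 1 h at room temperature in the dark with the MSTI probe (4 uM) in PBS pH 7.4, 2% DMSO. Signals were normalized between Acetyl-MSTI and MSTI.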
The test system of experiment [9] is Nanoluciferase (engineered Oplophorus gracilirostris luciferase). Nature of the experiment: Primary Nanoluciferase (NLuc) qHTS assay for identification of artifact compounds. (AID 1845222). Also: series mostly up to about 54 µM. The gist of the method:
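Luminescence from secreted NLuc (filtered, 1:55-diluted S16 cell medium) read 5 min after Nano-Glo substrate; compounds preincubated 15 min, RT. Hill fits of inhibition normalized to DMSO and no-enzyme.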

A short description of experiment [10]: Primary redox qHTS assay for identification of artifact compounds. (AID 1845223). The gist of the method:
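Amplex Red (25 uM) and HRP (250 mU/mL) in HBSS, with compounds for 15 min, then 250 uM DTT for 30 min, room temperature, dark. Fluorescence 525/598 nm read; normalized to DMSO and 10 uM DA3003; Hill fit.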

Experiment [11] can be described thus: Quantitative High-Throughput drug screen in 47 multiple myeloma cell lines against the NCATS MIPE library collection: AMO1_DSMZ cell viability assay (AID 1918927; also: nearly all actives have a fitted effect of over 30% in size; also: potency is read from the fitted curve at half-maximal effect). The gist of the method:
as §1

Experiment [12] in a line: Quantitative High-Throughput drug screen in 47 multiple myeloma cell lines against the NCATS MIPE library collection: Delta47_JCRB cell viability assay (AID 1918925; also: nearly all actives have a fitted effect of over 45% in size; also: potency is read from the fitted curve at half-maximal effect). The method in brief: as §1

Phospholipid hydroperoxide glutathione peroxidase GPX4 (Homo sapiens), sequence (P36969 whole entry, looked up): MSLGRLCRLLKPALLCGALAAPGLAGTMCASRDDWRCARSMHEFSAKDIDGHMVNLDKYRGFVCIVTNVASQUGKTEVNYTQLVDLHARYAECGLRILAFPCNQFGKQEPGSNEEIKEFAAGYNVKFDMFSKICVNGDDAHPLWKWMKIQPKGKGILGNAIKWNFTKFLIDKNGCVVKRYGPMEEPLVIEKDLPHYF

Regarding `O=c1c(O)c(-c2ccc(O)cc2O)oc2cc(O)cc(O)c12`, the result in experiment [1] was inactive. For the same compound, the Potency entry in experiment [2], in experiment [4], in experiment [5], in experiment [6] and in experiment [7] was “inactive” each time. Also, in experiment [3], the Potency entry was “inactive and 10.1 µM (active)”.
In the case of `CCCS(=O)c1ccc2nc(NC(=O)OC)[nH]c2c1` (stereo not drawn), the Potency result in experiment [2], in experiment [3], in experiment [8], in [5] and in experiment [11] was “inactive” each time. Moreover, the call in [9] and in experiment [10] was inactive. For the same compound, the Potency in experiment [4] is 11.8 µM (active); in experiment [6], 23.5 µM (active).
Regarding `O=C(NOCC1CC1)c1ccc(F)c(F)c1Nc1ccc(I)cc1Cl`, the Potency result in experiment [2], in [3] and in experiment [8] was “inactive” in each case. The outcome in experiment [9] and in experiment [10] was inactive. Moreover, the Potency in experiment [4] is 23.5 µM (active); in experiment [12], 20.9 µM (active); in experiment [11] it was 6.62 µM (active); in experiment [7], 11.8 µM (active).
For the compound `CNC[C@H](O)c1ccc(O)c(O)c1`, in experiment [1], the call was inactive. Further, the Potency entry in experiment [2], in [3], in experiment [11] and in [7] was “inactive” throughout. Further, the Potency in experiment [4] is 9.59 µM (active); in experiment [6], 15.2 µM (active).
As to `O=C(c1ccccc1)c1ccc2n1CCC2C(=O)O` (stereo not drawn), in experiment [1], the compound was classed as inactive. Besides, the Potency result in experiment [2], in experiment [3], in experiment [4] and in experiment [7] was “inactive” each time. The Potency in [12] is 9.35 µM (active); in experiment [5], 2.35 µM (active).
`CCC1=C(C)CN(C(=O)NCCc2ccc(S(=O)(=O)NC(=O)NC3CCC(C)CC3)cc2)C1=O` (stereo not drawn): the Potency result in experiment [2], in experiment [3], in experiment [8], in experiment [4], in [12] and in experiment [5] was “inactive” in each case. Besides, the Potency entry in experiment [11], in experiment [6] and in [7] was “inactive” each time. Besides, the call in experiment [9] and in experiment [10] was inactive.
Turning to `CCOC(=O)C1=C(O)C(=O)N(Cc2ccccc2)C1`, the compound was called inactive in experiment [1]. The Potency entry in experiment [2], in [3], in [4], in experiment [5], in experiment [11] and in experiment [7] was “inactive” each time.
Consider `CC(=O)O[C@H]1C(=O)[C@@]2(C)C([C@H](OC(=O)c3ccccc3)[C@]3(O)C[C@H](OC(=O)[C@H](O)[C@@H](NC(=O)c4ccccc4)c4ccccc4)C(C)=C1C3(C)C)[C@]1(OC(C)=O)CO[C@@H]1C[C@@H]2O` (stereo partly drawn), for which the Potency result in [2], in experiment [3], in [8], in [4], in experiment [5] and in experiment [6] was “inactive” in each case. The compound was classed as inactive in [9] and in experiment [10].
In the case of `OC(CN1CCN(c2cccc(Cl)c2)CC1)C(c1ccccc1)c1ccccc1` (stereo not drawn), the Potency result in [2], in [3], in experiment [8], in experiment [4], in experiment [5] and in experiment [7] was “inactive” in each case. The outcome in experiment [9] and in experiment [10] was inactive.
Consider `Cc1cccc(-c2[nH]ncc2-c2ccc3ncccc3n2)n1`, for which, in experiment [1], the call was inactive. The Potency entry in experiment [2], in experiment [3], in experiment [5], in [11], in [6] and in experiment [7] was “inactive” throughout. Further, the Potency in [4] is 0.118 µM (active).
Regarding `O=Nc1c(-c2c(O)[nH]c3cc(Br)ccc23)[nH]c2ccccc12`, the call in experiment [1] was inactive. The Potency entry in experiment [2], in [3] and in [4] was “inactive” throughout. The Potency was 5.9 µM (active) in experiment [12], 14.8 µM (active) in [5], 1.05 µM (active) in [11] and 14.8 µM (active) in experiment [6].
For the compound `Cc1cccc(C#Cc2ccccc2)n1`, in [1], the result was inactive. Moreover, the Potency result in [2], in experiment [3], in experiment [4], in experiment [12], in experiment [5] and in [11] was “inactive” each time. For the same compound, the Potency in experiment [6] is 20.9 µM (active).
For `CCC(C)(Oc1ccc(C2(c3ccc(OC(C)(CC)C(=O)O)cc3)CCCCC2)cc1)C(=O)O` (stereo not drawn), the Potency entry in experiment [2], in experiment [3], in experiment [8], in experiment [4], in [12] and in experiment [5] was “inactive” in each case. For the same compound, the Potency entry in [11] and in experiment [7] was “inactive” throughout. Further, the compound was called inactive in [9].
In the case of `CC(=O)N1CCN(c2ccc(OC[C@H]3CO[C@](Cn4ccnc4)(c4ccc(Cl)cc4Cl)O3)cc2)CC1`, the outcome in [1] was inactive. The Potency result in experiment [2] and in experiment [3] was “inactive” each time. Further, the Potency in [12] was 18.7 µM (active); in experiment [5], 8.33 µM (active); in experiment [11], 7.43 µM (active).
In the case of `CC1(C)NC(=O)N(c2ccc([N+](=O)[O-])c(C(F)(F)F)c2)C1=O`, in experiment [1], the compound was called inactive. Moreover, the Potency result in [2], in [3], in experiment [11] and in experiment [7] was “inactive” throughout.
In the case of `Oc1ccc(-c2nc(-c3ccc(F)cc3)c(-c3ccncc3)[nH]2)cc1`, the call in experiment [1] was inactive. The Potency entry in experiment [2], in experiment [3], in [11] and in experiment [7] was “inactive” in each case. Also, the Potency in [12] was 5.9 µM (active).
In the case of `CC(=O)Nc1ccc(O)cc1`, the Potency result in experiment [2] and in experiment [3] was “inactive” in each case.
Take `C[C@@H](c1ncncc1F)[C@](O)(Cn1cncn1)c1ccc(F)cc1F`: the result in experiment [1] was inactive. Besides, the Potency result in experiment [2], in experiment [3], in [4], in [12], in experiment [5] and in [11] was “inactive” throughout. The Potency entry in experiment [6] and in experiment [7] was “inactive” each time.
Regarding `O=C(O)c1cccnc1Nc1cccc(C(F)(F)F)c1`, the result in [1] was inactive. Besides, the Potency entry in experiment [2], in [3], in [4], in experiment [12], in experiment [5] and in experiment [11] was “inactive” in each case. Moreover, the Potency result in experiment [6] and in experiment [7] was “inactive” each time.
